# Reference: PubChem BioAssay (Tox21)
# “And” between values parts separate entries of the source, which are not always exact repeats. Equal entries are not always repeated. Records with an inconclusive call do not appear. Where a call stands in place of a potency, no number is given. A structure can be active in one record and inactive in another. The source made the active and inactive calls. Unless noted, the call rests on the fitted dose curve; in most records, active means well fitted curve in the direction sought with a large enough effect in the repeat runs; inconclusive means weak or mixed curves; inactive means no such curve, though single readings can be large; an effect the other way counts as inactive or inconclusive.
# Key:
# [1] = target: Thyrotropin receptor (Homo sapiens) (UniProt P16473); test: qHTS assay to identify small molecule agonists of the thyroid stimulating hormone receptor (TSHR) signaling pathway (AID 1224843; calls by dose curve; further: nearly all actives have a fitted effect of over 45% in size; further: potency means the concentration at half of the fitted maximal effect)
# Method in brief: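 A cell-based cAMP HTRF format was run in TSHR-transfected HEK293 cells, 800 per well. Treatment: 30 min, room temperature. Detection: 1 h with labelled cAMP and anti-cAMP cryptate. Concentration-response over 15 points, three replicates.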
# [2] = qHTS assay to identify small molecule agonists of the hypoxia (HIF-1) signaling pathway - cell viability counter screen (AID 1224844; calls by dose curve; further: nearly all actives have a fitted effect of over 50% in size; further: potency means the concentration at half of the fitted maximal effect)
# Method in brief: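 CellTiter-Glo luminescence read-out, 30 min RT, taken in the same wells as the beta-lactamase HRE reporter assay; HRE-bla ME-180 cells, 0.5% dialyzed FBS, 17 hr compound treatment at 37C, 5% CO2.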
# [3] = qHTS assay to identify small molecule agonists of H2AX (AID 1224845; active means well fitted activation curve with a large enough effect in the signal ratio in the repeat runs, not every such curve was filed as active; the % refers to the signal ratio)
# Method in brief: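 Phospho-H2AX Ser139 measured by HTRF (ex 320 nm; em 665 and 620 nm) after 24 hr antibody incubation. Compounds, 15 concentrations, 0.76% DMSO, were applied to CHO-K1 cells for 3hr at 37C before lysis.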
# [4] = qHTS assay to identify small molecule agonists of the hypoxia (HIF-1) signaling pathway (AID 1224846; active means well fitted activation curve with a large enough effect in the signal ratio in the repeat runs, not every such curve was filed as active; the % refers to the signal ratio)
# Method in brief: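 Beta-lactamase FRET read-out (CCF4-AM substrate) from ME-180 cells carrying an HRE-driven bla reporter, after 17 hrs compound exposure at 37C/5% CO2. Cells were seeded at 2,000 per well in 0.5% dialyzed FBS medium and preincubated 5 hrs.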
# [5] = qHTS assay to identify small molecule agonists of H2AX - cell viability counter screen (AID 1224847; calls by dose curve; further: nearly all actives have a fitted effect of over 30% in size; further: potency means the concentration at half of the fitted maximal effect)
# Method in brief: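 Cytotoxicity counter screen in wild-type CHO-K1 cells: a 3 hr compound treatment at 37C across 15 concentrations, followed by CellTiter-Glo luminescence to gauge viable cells.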
# [6] = qHTS RealTime-Glo MT Cell Viability Assay in HepG2 cells - 24 hour (AID 1224867); further: nearly all actives have a fitted effect of over 50% in size; further: potency means the concentration at half of the fitted maximal effect
# Method in brief: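 Tox21 10K library screened in qHTS format on HepG2 cells carrying RealTime-Glo reagents. Compounds were added after a 5 h preincubation, and the luminescent signal from continuous culture was measured repeatedly during 40 h treatment.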
# [7] = qHTS RealTime-Glo MT Cell Viability Assay in HEK293 cells - 32 hour (AID 1224868); further: nearly all actives have a fitted effect of over 50% in size; further: potency means the concentration at half of the fitted maximal effect
# Method in brief: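 Luminescence generated by NanoLuc from substrate produced by living HEK293 cells served as the viability signal. Each value reflects the reading at its stated time point during continuous 40 h compound exposure at 37 C.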
# [8] = A CellTox Green Cytotoxicity Assay to monitor cytotoxicity in HEK293 cells - 0 hour (AID 1224869); further: nearly all actives have a fitted effect of over 50% in size
# Method in brief: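 Read-out: fluorescence of a cell-impermeant cyanine dye staining DNA of dead cells, proportional to cytotoxicity. HEK293, 600 cells/well with reagent, compound (23 nL DMSO) added after 5 h; reads at 0, 8, 16, 24, 32, 40 h.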
# [9] = qHTS assay to identify small molecule antagonists of the estrogen related receptor (ERR) signaling pathway from Tox21 library (AID 1224848); further: nearly all actives have a fitted effect of over 50% in size; further: potency means the concentration at half of the fitted maximal effect
# Method in brief: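 ERR cell line, 2,000 cells/well. 6 h settle, then compound (DMSO) added; 18 h at 37 C; ONE-Glo luminescence after 30 min RT.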
# [10] = qHTS assay to identify small molecule agonists of the estrogen related receptor (ERR) signaling pathway from Tox21 library (AID 1224849; calls by dose curve; further: nearly all actives have a fitted effect of over 15% in size); settings: ERR reporter cell line, ONE-Glo luciferase, 18 h
# Method in brief: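 Luminescence readout (ONE-Glo, 30 min RT) after 18 h compound exposure at 37 C of NTP-supplied ERR reporter cells; cells were plated 6 h before compound addition by pin tool.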
# Thyrotropin receptor (Homo sapiens), sequence (P16473 whole entry, looked up): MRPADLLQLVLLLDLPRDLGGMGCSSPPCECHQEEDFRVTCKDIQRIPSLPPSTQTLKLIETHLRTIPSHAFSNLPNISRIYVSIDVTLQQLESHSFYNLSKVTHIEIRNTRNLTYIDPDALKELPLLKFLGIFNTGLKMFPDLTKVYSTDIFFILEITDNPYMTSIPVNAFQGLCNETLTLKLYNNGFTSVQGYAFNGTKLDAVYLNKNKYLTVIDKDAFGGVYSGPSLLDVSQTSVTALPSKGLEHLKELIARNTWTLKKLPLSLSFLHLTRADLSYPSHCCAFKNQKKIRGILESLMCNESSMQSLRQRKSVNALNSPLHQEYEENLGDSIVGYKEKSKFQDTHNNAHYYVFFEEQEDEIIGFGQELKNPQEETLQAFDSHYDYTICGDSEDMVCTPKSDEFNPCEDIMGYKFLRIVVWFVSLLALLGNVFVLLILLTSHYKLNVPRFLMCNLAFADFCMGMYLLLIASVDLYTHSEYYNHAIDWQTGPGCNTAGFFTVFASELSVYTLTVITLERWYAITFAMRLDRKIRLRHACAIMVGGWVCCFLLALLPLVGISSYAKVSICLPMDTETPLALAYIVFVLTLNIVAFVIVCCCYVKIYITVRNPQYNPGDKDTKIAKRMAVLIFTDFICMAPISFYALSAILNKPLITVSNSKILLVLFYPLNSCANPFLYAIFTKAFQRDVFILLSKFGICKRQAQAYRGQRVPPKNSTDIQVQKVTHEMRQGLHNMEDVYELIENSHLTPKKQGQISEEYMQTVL
Structure (SMILES),Potency [1],Potency [2],Potency [3],outcome [4],Potency [5],Potency [6],Potency [7],Potency [8],Potency [9],"activity change, positive = activation ([10]; at 42.5 µM (top of the series))","activity change, positive = activation ([10]; at 92.4 µM (top of the series))"
CC(=O)CCC(=O)O,inactive,inactive,inactive,inactive,inactive,inactive,inactive,inactive,,,
OC[C@H]1O[C@H](O[C@]2(CCl)O[C@H](CCl)[C@@H](O)[C@@H]2O)[C@H](O)[C@@H](O)[C@H]1Cl,inactive,inactive,inactive,inactive,inactive,inactive,inactive,inactive,,,
O=c1[nH]cc(F)c(=O)[nH]1,inactive,10.1 µM (active) and inactive,inactive,,inactive,inactive,inactive,inactive,,,
O=C1O[C@H]([C@@H](O)CO)C(O)=C1O,inactive,inactive,inactive,inactive,inactive,inactive,inactive,inactive,,,
COc1ccc2c(c1)c(CC(=O)O)c(C)n2C(=O)c1ccc(Cl)cc1,inactive,inactive,inactive,inactive,inactive,inactive,inactive,inactive,30.8 µM (active) and inactive,-11.8% (inactive),-34.2% (inactive) and -25.5% (inactive)
CNNCc1ccc(C(=O)NC(C)C)cc1,inactive,inactive,inactive,inactive,inactive,inactive,inactive,inactive,,,
Cc1cccc(C)c1,inactive,inactive,inactive,inactive,inactive,inactive,inactive,inactive,inactive,,-11.8% (inactive) and 5.13% (inactive)
C/C=C/C=C/C(=O)O,inactive,inactive,inactive,inactive,inactive,inactive,inactive,inactive,,,
O=c1[nH]cnc2c1ncn2[C@H]1CC[C@@H](CO)O1,inactive,inactive,inactive,inactive,inactive,inactive,inactive,inactive,inactive,4.94% (inactive),7.43% (inactive) and 1.63% (inactive)
O=C1NC(=O)C(c2ccccc2)(c2ccccc2)N1,inactive,inactive,inactive,,inactive,inactive,inactive,inactive,,,
CCCCCCCCCCCC[N+](C)(C)Cc1ccccc1,30 µM (active) and 37.4 µM (active),53.9 µM (active),inactive,,98.8 µM (active) and 110 µM (active) and 49.2 µM (active),12.1 µM (active) and 21.2 µM (active) and 8.49 µM (active),3.4 µM (active) and 2.99 µM (active) and 2.13 µM (active),inactive,,,
CC(C)c1c(C(=O)Nc2ccccc2)c(-c2ccccc2)c(-c2ccc(F)cc2)n1CC[C@@H](O)C[C@@H](O)CC(=O)O,inactive,inactive,,inactive,inactive,inactive,inactive,inactive,,,
NC(=O)c1cccnc1,inactive,inactive,inactive,inactive,inactive,inactive,inactive,inactive,,,
C=C(C)C(=O)OCC(C)O (stereo not given),inactive,inactive,inactive,inactive,inactive,inactive,inactive,inactive,,,
Cc1ncc([N+](=O)[O-])n1C,inactive,inactive,inactive,inactive,inactive,inactive,inactive,inactive,inactive,5.13% (inactive),5.9% (inactive) and -0.499% (inactive)
NC(CO)(CO)CO,inactive,inactive,inactive,inactive,inactive,inactive,inactive,inactive,,,
CC(C)NCC(O)c1ccc(O)c(O)c1 (stereo not given),7.6 nM (active) and 4.9 nM (active) and 11.9 nM (active),inactive,,,inactive,inactive,43.1 µM (active) and inactive,inactive,inactive,7.23% (inactive),4.56% (inactive) and 1.6% (inactive)
CN(C)CCOC(C)(c1ccccc1)c1ccccn1 (stereo not given),inactive,inactive,inactive,,inactive,inactive,inactive,inactive,inactive,0.337% (inactive),3.01% (inactive) and -2.07% (inactive)
Cc1cc(=O)oc2cc(O)ccc12,inactive,inactive,,,inactive,inactive,inactive,inactive,,,
